Among the data in PubChem BioAssay (NCATS) are outcome, Potency and activity change, negative = inhibition values, retold here.

The nature of assay [1]: Stat Signaling Pathway (AID 446; active = well fitted curve in either direction with a large enough effect, not every such curve was filed as active;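 also: ME-180 cervical cancer cells given 40 pM IL-6 alongside compound; SIE-controlled beta-lactamase reporter measured as 460/530 nm FRET emission ratio; % is scaled to controls: 0 for no effect and ±100 for the full control effect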). An outline of the steps:
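Emission at 460 and 530 nm (excitation 405 nm) reports SIE-controlled beta-lactamase in ME-180 cells. Cells received compound with 40 pM IL-6 for 5 hrs at 37 C; data scaled between 300 pM IL-6 and 125 nM JAK-inhibitor controls.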

The target of assay [2] is Cytochrome P450 3A4 (Homo sapiens) (UniProt P08684). Kind of assay: qHTS Assay for Activators of Cytochrome P450 3A4 (AID 885). Also: nearly all actives have a fitted effect of over 65% in size. The gist of the method:
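Activators are scored by enhanced luminescence from CYP3A4 conversion of luciferin-PPXE (25uM, equal to KM) to luciferin, after 60 min at RT with an NADPH-regenerating system.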
(qHTS replaces the single test concentration by a dilution series.)

Assay [3] has as its target Cytochrome P450 2D6 (Homo sapiens) (UniProt P10635). Kind of assay: qHTS Assay for Inhibitors and Substrates of Cytochrome P450 2D6 (AID 891). Also: nearly all actives have a fitted effect of over 60% in size. Also: potency is read from the fitted curve at half-maximal effect.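 As to activity change, negative = inhibition: luciferin methyl ether substrate demethylated by CYP2D6 with NADPH regeneration; % is scaled to controls: 0 for no effect and ±100 for the full control effect.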 An outline of the steps:
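Luminescent read-out of luciferin formed by 5 nM human CYP2D6 demethylating 30 uM Luciferin-ME EGE (Km level) over 60 min at room temperature after NADPH regeneration addition. Data normalized to full inhibition by 1.43 uM quinidine.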

Assay [4] is described as follows: NFAT Signaling Pathway (AID 444; active = well fitted curve in either direction with a large enough effect, not every such curve was filed as active;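 also: carbachol stimulus at about its EC50 of 1 µM final; % is scaled to controls: 0 for no effect and ±100 for the full control effect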). Conditions: Jurkat NFAT-bla M1, carbachol, beta-lactamase ratio, 5 h; at 17.2 µM (top of the series) unless noted. An outline of the steps: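 Jurkat cells carrying an NFAT-driven β-lactamase reporter and co-transfected muscarinic M1 receptor were treated with compound plus carbachol (1 uM final, an EC50 level) for 5 h at 37 °C. CCF4 loading followed for 1 h at RT; 460/530 nm ratio gave %activity.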

The nature of assay [5]: S16 Schwann cell viability assay (CellTiter-Glo assay) (AID 624031).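 Also: native untransfected S16 rat Schwann cells; plate controls were DMSO-treated cells for no effect and cell-free wells for full effect; nearly all actives have a fitted effect of over 70% in size.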 The gist of the method: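 Counter-screen for cytotoxicity: parental S16 rat Schwann cells lacking the PMP22 reporters, treated 24 h with compound, viability from cellular ATP by CellTiter-Glo luminescence, normalized to DMSO (0%) and no-cell wells.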
(Cellular ATP, detected with luciferase, serves as a proxy for viable cell number.)

Assay [6] is described as follows: S16 Schwann cell PMP22 intronic element firefly luciferase assay (AID 624032).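 Also: plate controls were DMSO for no effect and PTC124 positive control mean for full effect; nearly all actives have a fitted effect of over 30% in size.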 An outline of the steps:
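Rat S16 Schwann cells stably carrying a PMP22 intronic element-driven Fluc reporter were seeded overnight, then exposed to compounds for 24 h at 37 °C. Luminescence was normalized to PTC124 (positive control) and DMSO (0% activity).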

The next assay has as its system 7G8. Nature of the assay: qHTS profiling for inhibitors of Plasmodium falciparum proliferation (AID 504749).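 Also: 0% = DMSO vehicle and full inhibition = artemisinin control; nearly all actives have a fitted effect of over 60% in size.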 Conditions: P. falciparum in erythrocytes, SYBR Green DNA, 72 h; series mostly up to 12.8 µM. The gist of the method: (§1)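 Fluorescence of SYBR Green-bound parasite DNA, read at 485/535 nm, served as the growth measure. Infected erythrocytes were cultured with compound 72 h; artemisinin (0.29 uM) and DMSO wells defined the normalization range.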

The test system of the next assay is CP203. The assay is described as above. To be noted: P. falciparum in erythrocytes, SYBR Green DNA, 72 h; series mostly up to 12.8 µM. An outline of the steps:
as §1

The subject of a further assay is CP215. Described as above. Conditions: P. falciparum in erythrocytes, SYBR Green DNA, 72 h; series mostly up to 12.8 µM. An outline of the steps: as §1
In the next assay the test system is CP260. The description is as above. Conditions: P. falciparum in erythrocytes, SYBR Green DNA, 72 h; series mostly up to 12.8 µM. An outline of the steps: as §1
Another assay concerns CP335. The assay is described as above. To be noted: P. falciparum in erythrocytes, SYBR Green DNA, 72 h; series mostly up to 12.8 µM. The gist of the method:
as §1

The subject of the next assay is DFO2036. The description is as above. Conditions: P. falciparum in erythrocytes, SYBR Green DNA, 72 h; series mostly up to 12.8 µM. The gist of the method:
as §1

The subject of a further assay is DIV17. The assay is described as above. Conditions: P. falciparum in erythrocytes, SYBR Green DNA, 72 h; series mostly up to 12.8 µM. An outline of the steps:
as §1

The next assay deals with GB4. Described as above. Conditions: P. falciparum in erythrocytes, SYBR Green DNA, 72 h; series mostly up to 12.8 µM. An outline of the steps:
as §1

A further assay relates to ICS. Described as above. To be noted: P. falciparum in erythrocytes, SYBR Green DNA, 72 h; series mostly up to 12.8 µM. An outline of the steps: as §1
The next assay deals with W2. The description is as above. To be noted: P. falciparum in erythrocytes, SYBR Green DNA, 72 h; series mostly up to 12.8 µM. An outline of the steps:
as §1

The target in assay [7] is Cytochrome P450 2C9 (Homo sapiens) (UniProt P11712). Kind of assay: qHTS Assay for Inhibitors and Substrates of Cytochrome P450 2C9 (AID 883). Also: % is scaled to controls: 0 for no effect and ±100 for the full control effect; nearly all actives have a fitted effect of over 60% in size. An outline of the steps: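 A luminogenic readout tracked human CYP2C9 (10nM) converting deoxyluciferin (100uM, at KM) in 25mM KPO4 during 60 min at 37C with regenerated NADPH. Values normalized to 57uM sulphaphenazole as complete inhibition.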

In assay [8] the target is Cytochrome P450 3A4 (Homo sapiens) (UniProt P08684). Nature of the assay: qHTS Assay for Inhibitors and Substrates of Cytochrome P450 3A4 (AID 884). Also: nearly all actives have a fitted effect of over 50% in size. Also: potency is read from the fitted curve at half-maximal effect. As to activity change, negative = inhibition: % is scaled to controls: 0 for no effect and ±100 for the full control effect. An outline of the steps:
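Luminescent readout of luciferin produced by CYP3A4 (20 nM) dealkylation of Luciferin-PPXE, 25 uM (its KM). NADPH-driven reaction ran 60 min at RT after 10 min compound preincubation; data scaled to 57 uM ketoconazole as 100% inhibition.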

A short description of assay [9]: Confirmation and Secondary Assay for Modulators of Hemoglobin Beta Chain Splicing at IVS2 654 locus (AID 910).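 Also: per-well total GFP intensity by laser scanning cytometry after 2-day treatment; % of control where 0% means no effect.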 The gist of the method: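 HeLa cells stably carrying EGFP interrupted by mutant beta-globin IVS2-654 intron (CMV-driven) were treated with compound for 2 days at 37C; corrected splicing was scored as total peak GFP intensity per well (488 nm excitation, 500-520 nm emission).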

A short description of assay [10]: Confirmation and Secondary Assay for Modulators of Hemoglobin Beta Chain Splicing at IVS2 705 locus (AID 930).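 Also: HeLa cells stably expressing the EGFP-705 splicing reporter; GFP fluorescence per well restored by corrected splicing of the IVS2-705 intron in EGFP; % of control where 0% means no effect.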 The gist of the method:
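First, HeLa EGFP-705 cells are seeded at 500/well in Optimem with 2% FCS and left overnight. Next, compound or DMSO is added for 2 days. Finally wells are laser-scanned and total peak GFP intensity scored.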

A number with no mark means an inactive call. Inconclusive results are not listed. Activity calls are given as the source filed them. Unless noted, calls follow the shape of the dose curve; as a rule, active = well fitted curve in the direction sought with a large enough effect; inconclusive = small, poorly fitted or top-dose-only effect, or another doubt; inactive = no such curve, though single readings can be large; an effect the other way counts as inactive or inconclusive.

Chain of Cytochrome P450 2D6 (Homo sapiens) (P10635 whole entry, looked up): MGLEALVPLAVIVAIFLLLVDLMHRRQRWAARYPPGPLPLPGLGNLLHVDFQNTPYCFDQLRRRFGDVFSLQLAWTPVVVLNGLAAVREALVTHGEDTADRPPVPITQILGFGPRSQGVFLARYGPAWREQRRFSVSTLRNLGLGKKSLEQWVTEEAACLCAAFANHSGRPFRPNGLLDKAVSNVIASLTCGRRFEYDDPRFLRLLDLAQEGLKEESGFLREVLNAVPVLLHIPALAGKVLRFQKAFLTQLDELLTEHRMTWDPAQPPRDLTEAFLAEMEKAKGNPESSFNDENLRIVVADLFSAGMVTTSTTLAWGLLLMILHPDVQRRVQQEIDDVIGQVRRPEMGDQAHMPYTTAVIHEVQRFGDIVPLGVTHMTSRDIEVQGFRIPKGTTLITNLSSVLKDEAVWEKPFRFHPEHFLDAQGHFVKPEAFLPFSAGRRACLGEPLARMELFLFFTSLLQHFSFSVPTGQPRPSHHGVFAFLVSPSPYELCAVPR
Chain of Cytochrome P450 2C9 (Homo sapiens) (P11712 whole entry, looked up): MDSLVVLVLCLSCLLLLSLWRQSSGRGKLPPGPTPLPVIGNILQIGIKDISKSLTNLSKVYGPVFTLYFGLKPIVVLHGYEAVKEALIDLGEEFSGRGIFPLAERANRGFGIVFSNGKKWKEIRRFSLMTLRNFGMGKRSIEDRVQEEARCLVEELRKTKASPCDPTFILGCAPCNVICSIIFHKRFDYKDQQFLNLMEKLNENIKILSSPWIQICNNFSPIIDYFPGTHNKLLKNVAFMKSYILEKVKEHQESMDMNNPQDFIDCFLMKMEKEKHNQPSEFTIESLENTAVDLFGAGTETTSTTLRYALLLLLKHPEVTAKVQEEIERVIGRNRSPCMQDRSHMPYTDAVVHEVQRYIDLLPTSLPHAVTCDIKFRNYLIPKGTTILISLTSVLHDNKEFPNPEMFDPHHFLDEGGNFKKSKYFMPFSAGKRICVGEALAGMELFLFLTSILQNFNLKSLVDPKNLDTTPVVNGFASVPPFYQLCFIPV
Chain of Cytochrome P450 3A4 (Homo sapiens) (P08684 whole entry, looked up): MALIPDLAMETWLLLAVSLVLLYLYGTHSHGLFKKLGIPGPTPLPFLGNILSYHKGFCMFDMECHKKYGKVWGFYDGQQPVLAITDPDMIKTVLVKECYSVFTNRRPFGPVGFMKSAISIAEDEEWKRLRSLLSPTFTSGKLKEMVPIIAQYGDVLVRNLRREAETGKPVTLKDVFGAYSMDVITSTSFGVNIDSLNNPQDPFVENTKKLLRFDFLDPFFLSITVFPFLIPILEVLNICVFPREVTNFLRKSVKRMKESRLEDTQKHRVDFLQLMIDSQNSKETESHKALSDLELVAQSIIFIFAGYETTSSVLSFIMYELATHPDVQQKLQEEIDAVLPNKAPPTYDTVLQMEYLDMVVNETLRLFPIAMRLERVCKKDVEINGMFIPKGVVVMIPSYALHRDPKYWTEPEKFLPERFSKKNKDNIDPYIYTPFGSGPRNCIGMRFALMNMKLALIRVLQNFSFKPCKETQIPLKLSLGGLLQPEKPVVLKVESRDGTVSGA

Turning to `CNCCC=C1c2ccccc2C=Cc2ccccc21`, the molecule was called inactive in assay [1]. In addition, the Potency result in [2] was “inactive”. Moreover, the Potency in assay [3] was 5.01 µM (active).

Consider `NS(=O)(=O)c1cc2c(cc1C(F)(F)F)N[C@H](Cc1ccccc1)NS2(=O)=O`, for which the activity change, negative = inhibition in [4] was 17.7%. The molecule was called inactive in assay [1] and in assay [5]. Besides, the Potency result (in [2]; in [6]; in the assay with 7G8; in the assay with CP203; in the assay on CP215; in the assay with CP260) was “inactive” in each case. Besides, the Potency entry in the assay with CP335, in the assay on DFO2036, in the assay with DIV17, in the assay with GB4, with ICS and with W2 was “inactive” in each case.

For `C[N+]1(C)C[C@@H](O)C[C@@H]1C(=O)[O-]`, the activity change, negative = inhibition in assay [4] is -11.1%. In addition, the molecule was classed as inactive in assay [1].

For `NC(=O)c1ccc[n+]([C@@H]2O[C@H](COP(=O)([O-])OP(=O)(O)OC[C@H]3O[C@@H](n4cnc5c(N)ncnc54)[C@@H](O)[C@@H]3O)[C@@H](O)[C@@H]2O)c1`, in assay [4], the activity change, negative = inhibition was 1.83%. Also, the molecule was classed as inactive in assay [1]. In addition, the Potency entry (in [7]; in assay [8]; in assay [3]; in assay [6]; with 7G8; in the assay with CP203) was “inactive” in each case. The Potency result in the assay with CP215, in the assay on CP260, in the assay on CP335, in the assay with DFO2036, with DIV17 and with GB4 was “inactive” in each case. For the same molecule, the Potency entry with ICS and with W2 was “inactive” in each case.

Take `CC(=O)N[C@H](CS)C(=O)O`: the activity change, negative = inhibition in assay [4] is -2.14% [at 38 µM]. The molecule was called inactive in assay [1]. Moreover, the Potency entry in assay [7], in assay [8], in assay [3], in [9] and in [10] was “inactive” in each case.

As to `c1ccc2c3c([nH]c2c1)[C@@H]1[C@H]2CC[C@H]([C@H]4CCCN[C@H]42)N1CC3`, the molecule was classed as inactive in [1]. For the same molecule, the Potency in assay [3] is 7.94 µM (active).

As to `CN(C)c1ccc(-c2nccc(NCc3ccccc3)n2)cc1`, the activity change, negative = inhibition in assay [4] was -14.3% [at 7.69 µM]. For the same molecule, the call in [1] was inactive. The results for the Potency in assay [8] and in assay [3] were 7.94 µM (active) and 3.16 µM (active), respectively. Also, the Potency result in assay [2], in assay [9] and in assay [10] was “inactive” in each case.

As to `FC(F)(F)c1ccccc1-c1ccc2ncnc(NC3CCNCC3)c2c1`, the results for the activity change, negative = inhibition in assay [4] and in [7] were 2.61% [at 7.69 µM] and 12.9% [at 2.29 µM], respectively. Further, the Potency result in assay [9] and in assay [10] was “inactive” in each case.

With `CC[C@@H]1OC(=O)[C@H](C)[C@H](O[C@@H]2C[C@](C)(OC)[C@H](O)[C@H](C)O2)[C@H](C)[C@H](O[C@@H]2O[C@@H](C)C[C@@H](N(C)C)[C@@H]2O)[C@](C)(O)C[C@H](C)C(=NOCOCCOC)[C@H](C)[C@H](O)[C@]1(C)O`, the activity change, negative = inhibition in assay [4] is -1.03%. In addition, the molecule was called inactive in assay [1] and in assay [5]. The Potency entry with 7G8, with CP203, in the assay with CP335, in the assay on DIV17, in the assay with GB4 and in the assay with ICS was “inactive” each time.
